Measurements: the supplement of paper PMC6555819

System: PPARg:RXRa 270nM:90nM, anti-RXR (NR concentration 270 nM, RXRa partner concentration 90 nM)
Experiment: PBM binding z-score (relative to random genomic background probes); higher = stronger binding; sequences stand for … in GC…GCGATTGACAGCGTAGAATGAAGG
Outline: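 Ligand-free nuclear receptor dimers were bound for 1 h to custom Agilent 4×180K protein-binding microarrays. Detection used antibodies against each partner (one per run). Binding z-scores rest on regression-normalized fluorescence, with random background probes as the reference.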

Row | Sequence | PBM binding z-score
1 | ATCTCAAGGTAAAGTTCAGTGAAAGATCGATAGA | 3.4
2 | GCTAGTTGGTTAGTAAAAGGTCACACACCGGTCG | 3.55
3 | CCTAGTTGGTCAGGAGGTCACTCACCGGATATGA | 3.43
4 | ACGAGCAGGCCAAGGGTCACTCAAGATTAGTCCG | 6.33
5 | TGAATGAGGTTATAAGTTCAGGGAACGTTGCAAA | 3.38
6 | ATTTCTAGGTAAGACTCAGTTCAGTGAAGAACGC | 0.947
7 | TCTATTAGTTGAAGGGCAACCGCCGAGTCCGTTT | 2.19
8 | TCTAGCAGGCCGGAGGGTCACTCAAGAGGTACGG | 1.34
9 | TCTCGGAGGACACGAAAGGTTAGAGCTCGACATC | 1.69
10 | ATATGTAGGTTACATCCGGGTCAATCAGGCTATG | 5.29
11 | GATACAGGGTAAAGGCCAGAGTACGCGTATTGAT | 5.45
12 | CCGACTGGGGCATAAGGTTGCCATAAGCCAGCCC | 1.81
13 | CCTCGGAGGACAGAAGGTCAGAGCAGTCCGCTTT | 0.948
14 | ACTATTAGGTGAGACGAGGGCAACCGATAGGTTG | 1.19
15 | CGAACTAGGTCACGAAAGGTCAAAGTCGAATGAC | 8.46
16 | CCTTACAGGTCACTCCAGGTTATAGCATCGGAGT | 3.66
17 | AGAATGAGGTTACCAAAGATCAGGGGAACGCTTG | 2.72
18 | GCATTTAGGTAATACAAGGTGAAAGTCCGATTGT | 1.03
19 | TTACCAAGGTGAGCTGAGGTCATTGATCCAACTC | 2.46
20 | AGAATGAGGATATTAAGATCAGGGAATTGCGGTC | -0.0295
21 | ACTGTTAGTTGACTTAGGGCAACCGATACGACGC | 0.221
22 | ATCTCTAGGTAACCATGTTCAGTGAATGCCGAAC | 0.662
